Screening results: PubChem BioAssay, National Center for Advancing Translational Sciences (NCATS)
SARS PLP yeast: qHTS of Yeast-based Assay for SARS-CoV PLP; S. cerevisiae expressing SARS-CoV PLpro, growth rescue; Potency, µM (series often up to 32.9 µM), without a hit: at the top dose activity, positive = growth rescue, hits mostly activators; actives 0.19% (n = 330,000); calls by dose curve; further: 0% is about no effect; nearly all actives have a fitted effect of over 55% in size
Pf growth 96h: Primary qHTS for delayed death inhibitors of the malarial parasite plastid, 96 hour incubation | Potency, µM (titrated, usually from 28.7 µM), for inactives: at the top dose activity change, negative = inhibition, actives largely listed as inhibitors | actives 6.9% (n = 320,000) | P. falciparum luciferase reporter growth, 96 h; further: on the % scale 0 is the no-effect control and ±100 the full control effect
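Compounds incubated with erythrocytes infected by luciferase-expressing P. falciparum (2% hematocrit, 0.05% parasitemia final) for 96 hours, 37 C in 5% CO2. Growth inhibition scored as decreased luciferase luminescence.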
Sm TGR inh: qHTS Assay for the Inhibitors of Schistosoma Mansoni Peroxiredoxins. Schistosoma mansoni thioredoxin glutathione reductase (TGR), Q962Y6. purified TGR, DTNB reduction, TNB absorbance 405 nm. Potency, µM (highest dose often 114 µM), for the others: at the top dose activity change, negative = inhibition, usual class: inhibitors. actives 3% (n = 360,000). AID 485364, 2010; further: on the % scale 0 is the no-effect control and ±100 the full control effect; nearly all actives have a fitted effect of over 60% in size
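TGR 20 nM + NADPH 100 uM (dispensed conc.), cpd preinc 15 min RT; start with NADPH (500 uM addition) then DTNB (15 mM addition). Kinetic TNB absorbance, 405 nm filter. Four-parameter Hill fit across titration.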
Pf growth 48h: Primary qHTS for delayed death inhibitors of the malarial parasite plastid, 48 hour incubation. P. falciparum luciferase growth in erythrocytes, 48 h. Potency, µM (top dose mostly 28.7 µM), inactives show at the top dose activity change, negative = inhibition, most hits filed as inhibitors. actives 5.9% (n = 310,000). AID 504832, 2011; further: on the % scale 0 is the no-effect control and ±100 the full control effect
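Read-out is firefly luciferase luminescence from an integrated reporter in P. falciparum, so falling signal marks reduced parasite growth. Infected erythrocytes were at 2% hematocrit and 0.1% parasitemia (final) in Albumax-supplemented RPMI 1640.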
Numbers without * were called inactive; ? = inconclusive; · = no result shown; [ ] = another dose, or the depositor's remark. Shown are actives, neighbours in structure and some others; about 12% of the full set was active somewhere. Unless noted, the call rests on the fitted dose curve; in most records, active means well fitted curve in the direction sought with a large enough effect; inconclusive means small, poorly fitted or top-dose-only effect, or another doubt; inactive means no such curve, though single readings can be large; an effect the other way counts as inactive or inconclusive. Potency means the concentration at half of the fitted maximal effect.

SMILES	SARS PLP yeast	Pf growth 96h	Sm TGR inh	Pf growth 48h
CCc1ccc(NC(=O)C2CCCN2S(=O)(=O)c2ccc3c(c2)CCCC(=O)N3)cc1 (stereo not drawn)	·	·	10.7%	·
CCOC(=O)N1CCN(CCc2ccccc2)CC1	1.1%	10.4µM*	-16.6%	25.5%
CN(Cc1ccccc1)C(=C(Cl)Cl)/C(=C1/NCCN1C)[N+](=O)[O-]	1.2%	5.7%	-15.7%	0.0%
CCOc1ccc(N2C(=O)CC(N3CCN(c4ccc(Cl)cc4)CC3)C2=O)cc1 (stereo not drawn)	-23.9%	3.29µM*	3.16µM*	1.4%
CCCCN1C(=O)C(=O)N(CC(=O)Nc2ccccc2C(=O)OCC)C1=O	2.3%	8.8%	10.0%	?
COc1cc2[nH]c(=S)nc(NCc3ccc(C)cc3)c2cc1OC	-1.6%	13.1µM*	-24.7%	?
Cc1csc(CN(C)C(=O)CC2C(=O)NCCN2Cc2ccc(F)c(F)c2)n1 (stereo not drawn)	0.4%	13.1µM*	?	7.1%
CCOC(=O)N1CCN(C(=O)c2ccc(CS(=O)(=O)c3c(Cl)cccc3Cl)o2)CC1	2.0%	4.9%	44.7µM*	?
COc1ccc(CC(=O)Nc2sc3c(c2C(N)=O)CCCC3)cc1	0.1%	-6.3%	-14.9%	·
Cc1ccc(C)c(N(C)S(=O)(=O)c2ccc3[nH]cc(C(=O)NC4CCCC4)c(=O)c3c2)c1	·	·	1.0%	·
COc1ccc2c(C)c(CCC(=O)NCCc3ccc(Cl)cc3)c(=O)oc2c1	·	·	9.7%	·
C#CCOCCOCCOCCNc1nc(N2CCN(C(=O)[C@H](CCC(=O)O)n3cc([C@@H](N)CO)nn3)CC2)nc(N2CCN(C(=O)[C@H](CCC(=O)O)n3cc([C@@H](N)CCSC)nn3)CC2)n1	-2.5%	·	·	·
CCOc1ccc(C2C(C#N)=C(N)Oc3cc(C)n(CCN(C)C)c(=O)c32)cc1OCC (stereo not drawn)	1.3%	11.7µM*	-27.8%	4.6%
CCOC(=O)C1=C(c2ccccc2)NC(SC)=C(C#N)C1c1cccnc1 (stereo not drawn)	-2.4%	11.7µM*	?	?
Cn1cc(C(=O)N2CCc3ccccc3C2)c(=O)c2cc(S(=O)(=O)N3CCCCC3)ccc21	-11.2%	3.7µM*	-5.8%	-17.0%
CCCSCCCNC(=O)c1ccc2nc(Cc3ccccc3)oc2c1	·	·	17.8%	·
COc1ccc(-c2nc3sc(CCNS(=O)(=O)c4ccccc4)c(C)n3n2)cc1	·	·	1.7%	·
Cc1cc(C)c2c(N)c(C(=O)c3ccc(Cl)cc3Cl)sc2n1	1.8%	35.0%	-3.2%	13.1µM*
O=C(Nc1ccccc1F)c1ccncc1	-1.7%	-6.5%	3.3%	20.2%
O=c1[nH]c(SCc2ccc([N+](=O)[O-])cc2)nc2[nH]ncc12	1.0%	7.38µM*	8.5%	?
COc1ccc(-c2cnc(C)o2)cc1S(=O)(=O)Nc1ccc(NC(C)=O)cc1	·	·	8.7%	·
Cc1cccc(C)c1NC(=O)NC1(C(=O)NCC2CCCO2)CCCCC1 (stereo not drawn)	6.1%	6.9%	-5.9%	1.4%
COc1cccc(C(=O)N2c3cc(C)ccc3C(C)(c3ccccc3)CC2(C)C)c1 (stereo not drawn)	·	·	-3.3%	·
N#CC(C#N)=Cc1ccc(OC(=O)c2ccccn2)cc1	-20.6%	30.0%	8.91µM*	10.3%
CC(OC(=O)c1ccco1)C(=O)NCc1cccs1 (stereo not drawn)	-10.3%	11.7µM*	0.8%	0.0%
SMILES	SARS PLP yeast	Pf growth 96h	Sm TGR inh	Pf growth 48h
N#C/C(=C\c1ccc(F)cc1)C(=O)NCC1CCCO1 (stereo not drawn)	·	·	2.6%	·
COC(=O)c1c(C(=O)OC)c(-c2ccc(C(C)(C)C)cc2)n2c1CS(=O)C2 (stereo not drawn)	-4.9%	?	5.5%	10.4µM*
CCOC(=O)c1c(N)sc(-c2ccccc2)c1C	15.2%	12.2%	4.5%	53.2%
COc1ccccc1NS(=O)(=O)c1cc(NC(=O)c2cccc(S(=O)(=O)N(C)C)c2)ccc1N1CCOCC1	0.8%	1.47µM*	17.1%	2.33µM*
COC(CNC(=O)c1ccc(CS(=O)(=O)c2ccc(Br)cc2)o1)OC	0.8%	5.2%	-13.1%	-25.7%[0.00184 µM]
COc1ccc(SCc2cc(=O)c3cc(Cl)ccc3[nH]2)cc1	·	·	3.1%	·
CC1CCCC(C)N1C(=O)CSc1nc2ncnc(N)c2[nH]1 (stereo not drawn)	3.3%	0.738µM*	-2.4%	6.4%
